ER stress surv = ER stress cell death inhibition. CSM14.1 thapsigargin ER stress survival, ATP luminescence. relative survival (cellular ATP), % at 15 µg/mL (by protocol). actives 0.33% (n = 48,000). AID 1010;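 active means survival measured by cellular ATP above 50% at 15 µg/ml in the first screen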;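 further: cell death triggered by about 15 µM thapsigargin; ATP read 24 h after thapsigargin was added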
Of the large screens only hits and unclear results are named; the others gave an inactive call. The entries come from a sample that favours hits as a whole.

CCOc1ccccc1N1CCN(C(=O)c2sc3ccccc3c2Cl)CC1	ER stress surv 125.3
O=C(CN1CC[n+]2c(-c3cccs3)csc21)c1ccccc1	ER stress surv 58.6
CCOc1ccccc1N1CCN(C(=O)c2cccc(Cl)c2)CC1	none
O=C1C=C(NCCc2c[nH]c3ccccc23)CC(c2ccccc2)C1 (configuration not stated)	ER stress surv 53.5
CC1(C)C(=O)N(Cc2ccccc2)c2ccccc2N1C(=O)c1ccc(Cl)cc1	none
COc1cccc(NC(=O)CCN2C(=O)/C(=C/c3ccc(C)cc3)SC2=S)c1	none
CC(C)C(=O)NNC(=O)COc1ccc(Cl)cc1	none
COc1ccc(C(=O)NCCOc2ccccc2OC)cc1OC	none
CCOc1cc(C2NC(=S)NC(C)=C2C(=O)OC(C)C)ccc1O (configuration not stated)	none
COc1ccc(NC(=O)CCN2C(=O)/C(=C\c3ccc(C)cc3)SC2=S)cc1	ER stress surv 51.0
Cc1cc(NC(=O)c2ccc(-c3ccc(Cl)cc3)o2)ccc1NC(=O)c1ccco1	ER stress surv 61.7
COc1ccc(NC(=O)CCN2C(=O)/C(=C\c3cccc(OC)c3)SC2=S)cc1	none
O=C1c2ccccc2C(=O)c2c(NC(=O)C3CC4CCC3C4)cccc21 (configuration not stated)	none
C#CCOc1ccc(/C=C2\C(=O)NC(=O)N(c3ccc(Cl)cc3)C2=O)cc1	none
Cc1cccc(N2CCN(S(=O)(=O)c3ccc(Br)cc3)CC2)c1	none
O=C1C=C(Nc2ccccc2C(=O)O)CC(c2ccccc2)C1 (configuration not stated)	none
COc1ccccc1NCc1cccs1	none
CC(C)C(=O)Nc1cccc2c1C(=O)N(c1ccccc1)C2=O	none
O=C(C(c1ccccc1)c1ccccc1)N1CCN(Cc2ccc(F)cc2)CC1	ER stress surv 63.0
O=C(CCCOc1ccc(Cl)cc1Cl)Nc1ccc(F)c(Cl)c1	none
Cc1ccccc1CN1CCN(C(=O)C(c2ccccc2)c2ccccc2)CC1	ER stress surv 97.4
COc1ccc(N(C(C)C(=O)N/N=C/c2cccs2)S(C)(=O)=O)cc1 (configuration not stated)	none
COc1ccc(C2CC(C(F)(F)F)n3ncc(C(=O)Nc4ccc(F)cc4F)c3N2)cc1OC (configuration not stated)	none
CC(C)CCNC1=CC(=O)CC(c2ccccc2)C1 (configuration not stated)	none
CCOc1ccc(S(=O)(=O)N(CC(=O)Nc2ccccc2OCC)c2ccc(C)cc2)cc1	ER stress surv 66.5
COc1ccccc1OCCNC(=O)c1ccc(Oc2ccccc2)cc1	ER stress surv 52.2
Cc1c(NC(=O)c2ccccc2[N+](=O)[O-])cccc1-c1nc2cc(Cl)ccc2o1	none
COc1ccc(C(=O)N2c3ccccc3N(Cc3ccccc3)C(=O)C2(C)C)cc1	ER stress surv 110.2
CCOc1ccccc1NC(=O)CN(c1ccc(C)cc1)S(=O)(=O)c1ccc(SC)cc1	none
Cc1ccc(N(CC(=O)Nc2ccccc2F)S(=O)(=O)c2ccc(F)cc2)cc1	none
COc1ccc(-n2c(NN=C(C)C)nc3sc4c(c3c2=O)CC(C)(C)OC4)cc1	none
O=C(CC(c1ccccc1)c1ccccc1)N1CCN(Cc2ccccc2)CC1	none
CCOc1ccccc1N1CCN(C(=O)c2cc(OC)c(OC)c(OC)c2)CC1	none
CCn1c(-c2ccccc2Br)n[nH]c1=S	none
Cc1ccccc1CN1CCN(C(=O)c2cccc(Cl)c2)CC1	none
COc1cc(NC(=O)c2ccc(-c3ccc(Cl)cc3)o2)ccc1NC(=O)c1ccco1	none
COc1ccc(C2CC(C(F)(F)F)n3ncc(C(=O)N(C)Cc4ccccc4)c3N2)cc1OC (configuration not stated)	ER stress surv 82.0
O=C(CSc1nnc(-c2cccs2)n1-c1ccccc1)c1ccccc1	none
CCOc1ccc(S(=O)(=O)N(CC(=O)Nc2ccccc2CC)c2ccc(C)cc2)cc1	none
Cc1cc(C(F)(F)F)c(C#N)c(SCC#N)n1	none
O=C(C(c1ccccc1)c1ccccc1)N1CCN(Cc2ccncc2)CC1	none
Cc1c(-c2cccs2)nc2ccccc2c1C(=O)O	none
Cc1ccc(C2CC(C(F)(F)F)n3ncc(C(=O)N(Cc4ccccc4)Cc4ccccc4)c3N2)cc1 (configuration not stated)	none
O=C(Nc1ccc(I)cc1Cl)c1ccccc1[N+](=O)[O-]	none
CCCCOc1ccc(C(=O)N2CCC(Cc3ccccc3)CC2)cc1	none
CCOc1ccc(C(=O)Nc2ccccc2O)cc1Cl	none
CC1(C)C(=O)N(Cc2ccccc2)c2ccccc2N1C(=O)c1ccc([N+](=O)[O-])cc1	none
COc1ccc(C(C)=O)cc1N1C(=O)C=CC1=O	none
COc1ccc(N(CC(=O)Nc2cc(C)ccc2C)S(C)(=O)=O)cc1	none
Cc1cc(NC(=O)c2ccc(-c3ccc(Br)cc3)o2)ccc1NC(=O)c1ccco1	none
COc1ccc(C(=O)NCCOc2ccccc2F)cc1OC	none
COc1ccc(-c2cc(C(F)(F)F)n3nc(C(=O)N4CCCc5ccccc54)cc3n2)cc1	none
CCc1nnc(NC(=O)/C=C/c2ccc3c(c2)OCO3)s1	none
Cc1ccccc1C(=O)N1CCN(Cc2ccccc2)CC1	none
CC(Oc1cccc(Cl)c1)C(=O)Nc1ccc([N+](=O)[O-])cc1Cl (configuration not stated)	none

Source: PubChem (Sanford-Burnham Center for Chemical Genomics)
